Source: PubChem BioAssay AID2451 (National Center for Advancing Translational Sciences (NCATS), 2010)
About 2,100 (0.72%) of roughly 290,000 compounds were called active. Inconclusive results (about 4%) are left out. The sample holds actives, similar compounds and a random draw of the others, so the mix is not that of the screen. Values without a mark were called inactive. Calls follow the shape of the dose curve; as a rule, active = well fitted inhibition curve with a large enough effect; inconclusive = small, poorly fitted or top-dose-only effect, or effect the other way; inactive = flat fitted curve, though single readings scatter.

These molecules were tested against Fructose-bisphosphate aldolase (Giardia intestinalis (strain ATCC 50803 / WB clone C6)) (UniProt A8B2U2) (assay: qHTS Assay for Inhibitors of Fructose-1,6-bisphosphate Aldolase from Giardia Lamblia). Details: purified Giardia FBPA; series mostly up to 59.6 µM; activity, negative = inhibition: at the top concentration.
Fructose-bisphosphate aldolase (Giardia intestinalis (strain ATCC 50803 / WB clone C6)), sequence (A8B2U2 whole entry, looked up): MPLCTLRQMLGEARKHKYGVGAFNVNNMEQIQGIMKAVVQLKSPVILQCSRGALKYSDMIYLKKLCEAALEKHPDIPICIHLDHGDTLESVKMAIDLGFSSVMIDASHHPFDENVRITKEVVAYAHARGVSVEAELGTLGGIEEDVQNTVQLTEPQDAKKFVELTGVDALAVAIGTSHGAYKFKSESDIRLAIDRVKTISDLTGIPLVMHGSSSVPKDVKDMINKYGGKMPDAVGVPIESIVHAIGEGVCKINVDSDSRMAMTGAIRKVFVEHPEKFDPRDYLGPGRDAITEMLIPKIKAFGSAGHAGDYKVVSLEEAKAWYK
Source text: Assay Provider: Osnat Herzberg, University of Maryland
The objective of this project is to obtain compounds that inhibit Giardia lamblia growth. G. lamblia is a human pathogen which afflicts impoverished nations; it is the most common cause of outbreaks of diarrhea in the United States. During the course of our study of potential drug targets in Giardia, we have identified the Class II (Zn2+ functions in electrophilic catalysis) fructose-1,6-bisphosphate aldolase (FBPA) as an excellent candidate for drug targeting. FBPA is a key glycolytic pathway enzyme, essential for G. lamblia survival. The human FBPA belongs to the Class I aldolases, which have a different substrate binding site structure and a radically different catalytic mechanism (employing a lysine-Schiff base intermediate). Therefore, affinity-based or mechanism-based inhibitors of the Giardia FBPA are expected not to interfere with the catalytic function of the human FBPA.
A glyceraldehyde-3-phosphate dehydrogenase/triose phosphate isomerase/NAD/arsenate coupled assay was adapted to the 1536-well HTP format for use in the primary screen. This was done by coupling it to a diaphorase/resazurin/resorufin reaction that can be monitored by fluorescence (excitation, 544 nm; emission, 590 nm). Compounds identified in this screen will be further evaluated by coupling the glycerol-3-phosphate/triose phosphate isomerase/NADH assay to a phenazine methosulfate/tetranitroblue tetrazolium color reaction. False positives due to the dehydrogenases and diaphorase inhibition will be eliminated, and selectivity assay will triage inhibitors of mammalian triose phosphate isomerase and the Class I FBPA. G. lamblia FBPA inhibitors identified by the in vitro analyses will be examined for growth inhibition of Giardia trophozoites, and for cytotoxicity in human cells.
Step,Parameter,Value,Description
1,Enzyme reagent,2 uL,40 nM FBPA
2,Compound,23 nL,3.68 nM-57.5 uM final concentration
3,Time,10 min,RT Incubation
4,Substrate/detection Reagent,2 uL,Substrate + enzyme coupling system + AmpLite Red kit
5,Time,20 min,RT Incubation
6,Detector,525 nm/598 nm (Fluorescence),ViewLux Fluorescence Read (Read 1)
1,Medium-binding black solid-bottom Kalypsys plates. FRD or Kalypsys dispenser, 2 uL of FBPA enzyme. Bottle kept at 4C.
2,Compound Library (10 mM ,1:5 dilution). Pin-transferred for a [final] range of 3.68 nM-57.5 uM.
4,FRD or Kalypsys dispenser, 2 uL of reaction mixture. Bottle kept at 4C and covered in foil to protect from light.
6,ViewLux Protocol 1194; Excitation filter wheel A (525/20 Pol; BODIPY TMR FP), Emission filter wheel B (598/25 S; BODIPY TMR FP S).
Keywords: Fructose-bisphosphate aldolase, FBPA , Giardia lamblia , Giardia, HTS, Inhibitors
% is scaled to controls: 0 for no effect and ±100 for the full control effect; potency is read from the fitted curve at half-maximal effect.
Also: nearly all actives have a fitted effect of over 55% in size.

SMILES | activity, negative = inhibition [%] | Potency
O=C(Nc1cccnc1Cl)c1cc(-c2ccccc2O)on1 | 3.89 | 
Cc1cnc(NC(=O)CSc2c(Cl)cccc2Cl)s1 | 0.395 | 
C=C(C)CNC(=S)N/N=C/c1ccccc1OCC(=O)O |  | 17.7 µM (active)
CCOC(=O)C1CCN(C(=O)COc2cccc3ccccc23)CC1 | -2.04 | 
CCNc1c(NS(=O)(=O)c2ccc(C3CCCCC3)cc2)c(=O)oc2ccccc12 | -19.3 | 
Brc1ccccc1C1N=C(c2ccccc2)NO1 (stereo unspecified) | 6.11 | 
CC(=O)N[C@@H](C)C(=O)N1CCC(n2nccc2NC(=O)CCCc2ccccc2)CC1 | -11.4 | 
CC(=O)c1ccc(NC(=O)CCc2nnc3ccc(NCc4ccco4)nn23)cc1 | 14.7 | 
O=C(NC(=S)Nc1ccc(S(=O)(=O)N2CCOCC2)cc1)c1ccccc1[N+](=O)[O-] | -23.5 | 
Cc1ccc(CC2CC(=O)N(c3cc(C)ccc3C)C2=O)cc1 (stereo unspecified) | -1.82 | 
CC(=O)c1ccc(OCCN2CCOCC2)cc1 | -22.4 | 
CN1CCN(S(=O)(=O)c2ccc(NC(=S)NC(=O)C3CC3)cc2)CC1 | 1.96 | 
O=C1CCCN1CCCNC(=S)Nc1ccc(F)c(Cl)c1 |  | 14.1 µM (active)
O=C(CSc1nc2ccc([N+](=O)[O-])cc2[nH]1)c1ccc(Cl)cc1 | -0.835 | 
CCCCc1nc(NCc2ccccc2)c(C#N)c2c1CCCC2 | 0.951 | 
COc1ccc(C(=O)Nc2ccc(C3(C#N)CCCC3)cc2)cc1OC | -4.77 | 
CC(C)CCn1c(=O)c2c(nc3n2CCCN3Cc2ccccc2)n(C)c1=O | 4.15 | 
CC(C)(c1ccccc1)c1ccc(OCCN)cc1 | 0.0143 | 
O=C(CN1CCCCCC1)Nc1c(Cl)cc(Cl)cc1Cl | 5.6 | 

SMILES | activity, negative = inhibition [%] | Potency
CC(C)(C)c1ccc(Cn2nnc3c(=O)[nH]c(C4CCCN(C(=O)c5ccco5)C4)nc32)cc1 (stereo unspecified) | -0.49 | 
O=C(CNC(=O)Cc1ccccc1)N=Nc1c(O)[nH]c2ccc(Br)cc12 | -17.6 | 
Cc1cccc(NC(=S)N2CCC(c3nc4ccccc4s3)CC2)c1 | -0.249 | 
O=C(NCCN1CCN(C(=O)c2cccc([N+](=O)[O-])c2)CC1)C(=O)NCc1ccc(Cl)cc1 | 6.63 | 
Cc1nn(-c2ccccc2)c(Cl)c1/C=C/C(=O)c1ccc(O)cc1 | 1.27 | 
N=c1ccccn1Cc1ccccc1 | 12.5 | 
Nc1ccccc1Sc1ccc(C(F)(F)F)cc1[N+](=O)[O-] | -11.9 | 
O=C(Nc1ccc(N2CCOCC2)c(Cl)c1)c1ccc(S(=O)(=O)N2CCOCC2)cc1 | -6.37 | 
O=C(N/N=C/c1ccco1)c1ccc(C(=O)N/N=C/c2ccco2)o1 | -12.7 | 
O=c1nc(N/N=C/c2ccco2)cn[nH]1 |  | 17.7 µM (active)
CCc1ccc(NC(=O)C(=O)NNC(=O)c2cccs2)cc1 | -2.46 | 
CC(C)(C)c1ccc(CN2C(=O)c3ccccc3S2(=O)=O)cc1 | -19.5 | 
Cn1nccc1C(=O)N1CCCC(C(=O)c2ccc(Oc3ccccc3)cc2)C1 (stereo unspecified) | 3.18 | 
Cc1cccc(C(=O)Nc2ccc(Oc3cnccn3)cc2)c1 | -1.08 | 
O=[N+]([O-])c1cc([N+](=O)[O-])c2cccnc2c1O |  | 15.8 µM (active)
CN1C(=O)c2cccc3c(N)ccc(c23)C1=O | 1.83 | 
COC(=O)[C@@H]1C[C@@]2(O)[C@H](O)[C@H](O)[C@H](O)C[C@H]2N1CC1CCCCC1 | -3.43 | 
Cc1nc2ccc(NC(=O)N3CCC(c4ccccc4)C3)cc2nc1C (stereo unspecified) | -21.7 | 
O=S(=O)(c1ccc(NC(=S)NN=C(C2CC2)C2CC2)cc1)N1CCOCC1 |  | 7.06 µM (active)

SMILES | activity, negative = inhibition [%] | Potency
O=c1c(O)c(Br)ccc2c(Br)c(O)c(O)c(O)c12 |  | 11.2 µM (active)
O=C(c1cc(C(=O)N2CCN(c3ccc(F)cc3)CC2)cc([N+](=O)[O-])c1)N1CCN(c2ccc(F)cc2)CC1 | 6.27 | 
O=C(Nc1nnc(-c2ccco2)o1)c1ccc(S(=O)(=O)N2CCOCC2)cc1 |  | 17.7 µM (active)
COc1ccccc1N(CC(=O)N/N=C(\C)c1ccccc1O)S(=O)(=O)c1ccc(C)cc1 | 2.65 | 
O=C1CSC(=S)N1c1ccc(O)cc1 | -21.6 | 
CN(Cc1ccccc1)C(=O)CSc1nc2ccccc2[nH]1 | -15.7 | 
Cc1cc(C)n2nc(C(=O)NC(C)(C)C)nc2n1 | 4.08 | 
Cc1ccc(C(=O)O/N=C(\N)c2ccccn2)cc1Cl | 16.7 | 
O=C(Nc1ccncc1)Nc1ccc(F)cc1 | -7.88 | 
COc1ccc(Nc2ncnc3ccc(Br)cc23)c(OC)c1 | 11.8 | 
CN(C)CCCn1c(=O)n(Cc2ccccc2)c(=O)c2c3c(sc21)CCCCC3 | 3.4 | 
CCN1C(=O)c2cccc3c(N)ccc1c23 |  | 0.354 µM (active)
CCOc1ccccc1/C=N/NC(=O)CNC(=O)COc1ccccc1 |  | 17.7 µM (active)
Cc1ccc(Cl)c(OCC(=O)N2CCc3ccccc3C2)c1 | 5.62 | 
COc1ccc(C2CC(c3ccc([N+](=O)[O-])cc3)=NN2C(C)=O)cc1 (stereo unspecified) | 4.54 | 
N#CC1=C(N)Oc2[nH]c(=S)[nH]c(=O)c2C12C(=O)Nc1ccccc12 (stereo unspecified) |  | 6.29 µM (active)
CCOc1ccc(-n2c(SCC(=O)Nc3cc(C(=O)O)ccc3Cl)nc3ccccc3c2=O)cc1 | 14.4 | 
CCOc1ccccc1NC(=S)NC(=O)CCc1ccccc1 | -4.01 | 
